# Experimental data from PubChem BioAssay (EPA / NIEHS).
# Results filed as inconclusive are left out. Calls of active or inactive are those of the source. How the source made its calls: active means hit-call score of the fitted dose curve at least 0.9, where 1 is the maximum; inconclusive means response in the unintended direction; inactive means score below 0.9.
# Legend:
# [1] = molecular target: Cytochrome P450 3A4 (Homo sapiens) (UniProt P08684); test: NVS_ADME_hCYP3A4: NovaScreen (NVS) CYP450-related Enzyme Activity (ADME) Assay for human CYP3A4 (AID 2283110)
# Summary of the method: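 Compounds were first screened in duplicate at 10 uM against recombinant CYP3A4 produced in insect cells, then actives were run in concentration series. Enzyme activity was measured by fluorescence after 0.33 hour, with acetonitrile as baseline.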
# [2] = molecular target: Cytochrome P450 2C19 (Homo sapiens) (UniProt P33261); test: NVS_ADME_hCYP2C19: NovaScreen (NVS) CYP450-related Enzyme Activity (ADME) Assay for human CYP2C19 (AID 2283113);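 on AC50: potency for inhibition seen as loss of fluorescent signal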
# Summary of the method: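 Fluorescence intensity was measured 1 hour after chemicals were added to insect-cell-derived recombinant CYP2C19 with fluorogenic substrate. Decreased signal versus acetonitrile control was taken as reduced enzyme activity; initial testing used 10 uM in duplicate.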
# [3] = molecular target: human Caspase 4 (CASP4), CASP4 (gene 837) (UniProt P49662); test: NVS_ENZ_hCASP4: NovaScreen (NVS) Enzymatic Assay for human Caspase 4 (CASP4) (AID 2283143)
# Sequence of human Caspase 4 (CASP4), CASP4 (gene 837) (P49662 whole entry, looked up): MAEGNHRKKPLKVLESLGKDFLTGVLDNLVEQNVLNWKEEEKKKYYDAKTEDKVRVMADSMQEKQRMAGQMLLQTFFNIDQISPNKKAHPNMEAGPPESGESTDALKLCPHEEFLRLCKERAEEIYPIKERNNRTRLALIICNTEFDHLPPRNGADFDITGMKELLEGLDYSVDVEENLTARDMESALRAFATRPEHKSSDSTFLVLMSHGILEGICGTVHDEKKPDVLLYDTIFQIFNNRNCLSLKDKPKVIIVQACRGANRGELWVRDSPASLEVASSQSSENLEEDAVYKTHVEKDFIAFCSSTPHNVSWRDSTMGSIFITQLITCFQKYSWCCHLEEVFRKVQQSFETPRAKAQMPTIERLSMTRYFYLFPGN
# Summary of the method: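 The cell-free assay used E. coli-expressed enzyme with a fluorogenic substrate, read 2 h after dosing. Signal loss was scored versus DMSO. Screening was in duplicate at 25 uM, then singleton concentration-response up to 50 uM.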
# [4] = molecular target: human Colony Stimulating Factor 1 Receptor (CSF1R), CSF1R (gene 1436) (UniProt P07333); test: NVS_ENZ_hCSF1R: NovaScreen (NVS) Enzymatic Assay for human Colony Stimulating Factor 1 Receptor (CSF1R) (AID 2283150)
# Sequence of human Colony Stimulating Factor 1 Receptor (CSF1R), CSF1R (gene 1436) (P07333 whole entry, looked up): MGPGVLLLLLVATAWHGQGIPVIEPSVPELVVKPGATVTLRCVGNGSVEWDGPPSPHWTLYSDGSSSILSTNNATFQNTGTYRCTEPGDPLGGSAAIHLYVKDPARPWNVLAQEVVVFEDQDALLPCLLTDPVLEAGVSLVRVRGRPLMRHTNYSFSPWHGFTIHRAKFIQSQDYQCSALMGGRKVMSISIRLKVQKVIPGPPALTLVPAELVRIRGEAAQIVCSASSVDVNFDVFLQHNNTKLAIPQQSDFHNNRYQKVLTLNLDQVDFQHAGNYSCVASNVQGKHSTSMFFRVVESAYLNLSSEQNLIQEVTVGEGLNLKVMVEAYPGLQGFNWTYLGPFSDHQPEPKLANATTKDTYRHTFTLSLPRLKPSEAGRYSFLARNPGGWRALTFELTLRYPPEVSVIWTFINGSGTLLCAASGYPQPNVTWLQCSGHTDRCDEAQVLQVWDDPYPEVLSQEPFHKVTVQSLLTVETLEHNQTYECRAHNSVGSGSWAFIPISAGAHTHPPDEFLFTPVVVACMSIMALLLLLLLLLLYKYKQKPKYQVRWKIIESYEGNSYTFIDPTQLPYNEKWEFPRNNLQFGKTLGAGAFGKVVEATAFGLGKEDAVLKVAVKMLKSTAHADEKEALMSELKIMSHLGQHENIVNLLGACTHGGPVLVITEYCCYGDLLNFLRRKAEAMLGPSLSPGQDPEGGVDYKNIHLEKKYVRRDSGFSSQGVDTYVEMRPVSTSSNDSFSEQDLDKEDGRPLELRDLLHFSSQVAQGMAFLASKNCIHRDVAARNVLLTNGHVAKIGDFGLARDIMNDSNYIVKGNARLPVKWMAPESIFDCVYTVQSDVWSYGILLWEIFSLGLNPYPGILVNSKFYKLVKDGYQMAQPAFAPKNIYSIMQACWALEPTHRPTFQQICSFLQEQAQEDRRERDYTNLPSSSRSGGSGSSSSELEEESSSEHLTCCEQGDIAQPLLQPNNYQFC
# Summary of the method: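 Cell-free recombinant human CSF1R kinase with fluorescent substrate, product separated by electrophoretic mobility shift; read 1 h after dosing. Primary screen at 25 uM in duplicate, actives then in concentration-response up to 50 uM, relative to DMSO.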
# [5] = molecular target: human Elastase, ELANE (gene 1991) (UniProt P08246); test: NVS_ENZ_hElastase: NovaScreen (NVS) Enzymatic Assay for human Elastase (AID 2283153)
# Sequence of human Elastase, ELANE (gene 1991) (P08246 whole entry, looked up): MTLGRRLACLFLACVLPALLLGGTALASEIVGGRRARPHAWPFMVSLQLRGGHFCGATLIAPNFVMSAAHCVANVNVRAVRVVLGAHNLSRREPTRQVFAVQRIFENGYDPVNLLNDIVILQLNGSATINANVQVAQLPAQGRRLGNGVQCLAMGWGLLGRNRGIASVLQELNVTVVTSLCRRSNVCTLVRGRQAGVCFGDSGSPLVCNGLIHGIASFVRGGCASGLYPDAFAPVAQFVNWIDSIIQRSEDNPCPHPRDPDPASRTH
# Summary of the method: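 Cell-free elastase from human neutrophils, 1.5 h after dosing, activity read by absorbance. Primary screen in duplicate at 25 uM; hits (e.g., 30% inhibition) rerun in singleton concentration-response up to 50 uM, fitted versus DMSO.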
# [6] = molecular target: human Acid Phosphatase 1 (ACP1), ACP1 (gene 52) (UniProt P24666); test: NVS_ENZ_hACP1: NovaScreen (NVS) Enzymatic Assay for human Acid Phosphatase 1 (ACP1) (AID 2283136)
# Sequence of human Acid Phosphatase 1 (ACP1), ACP1 (gene 52) (P24666 whole entry, looked up): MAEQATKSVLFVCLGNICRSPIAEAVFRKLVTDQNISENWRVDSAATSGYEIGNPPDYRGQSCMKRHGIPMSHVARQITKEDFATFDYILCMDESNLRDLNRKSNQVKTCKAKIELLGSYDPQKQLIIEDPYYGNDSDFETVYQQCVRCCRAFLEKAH
# Summary of the method: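 Recombinant enzyme expressed in Sf9 cells, tested cell-free; activity read by fluorescence with electrophoretic mobility shift separation of substrate and product, 1.5 h after dosing. Primary screen in duplicate at 25 uM, actives then run in concentration series; loss of signal versus DMSO.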
# [7] = molecular target: human Beta-secretase (BACE), BACE1 (gene 23621) (UniProt P56817); test: NVS_ENZ_hBACE: NovaScreen (NVS) Enzymatic Assay for human Beta-secretase (BACE) (AID 2283140);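 further: hits are inhibitors that reduce fluorescent substrate signal versus DMSO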
# Sequence of human Beta-secretase (BACE), BACE1 (gene 23621) (P56817 whole entry, looked up): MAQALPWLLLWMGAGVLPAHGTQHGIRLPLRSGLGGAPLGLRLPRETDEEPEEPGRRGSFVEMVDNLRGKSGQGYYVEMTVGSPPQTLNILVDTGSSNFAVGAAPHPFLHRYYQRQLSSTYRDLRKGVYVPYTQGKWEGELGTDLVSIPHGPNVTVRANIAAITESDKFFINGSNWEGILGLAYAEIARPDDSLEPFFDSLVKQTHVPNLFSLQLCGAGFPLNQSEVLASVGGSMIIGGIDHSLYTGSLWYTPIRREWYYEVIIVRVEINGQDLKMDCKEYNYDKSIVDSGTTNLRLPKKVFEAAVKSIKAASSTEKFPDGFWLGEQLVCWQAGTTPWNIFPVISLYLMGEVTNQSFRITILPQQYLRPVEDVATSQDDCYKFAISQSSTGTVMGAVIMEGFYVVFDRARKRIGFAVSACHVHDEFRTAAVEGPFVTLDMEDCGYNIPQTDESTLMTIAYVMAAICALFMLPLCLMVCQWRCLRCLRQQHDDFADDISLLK
# Summary of the method: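 Recombinant BACE1 (SF9 extract) incubated with compound and fluorescent substrate, 1 h. Plates carried positive and DMSO negative controls. Initial single dose 25 uM, duplicate; confirmation by concentration series.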
# [8] = molecular target: human Esterase Plasma (ES), BCHE (gene 590) (UniProt P06276); test: NVS_ENZ_hES: NovaScreen (NVS) Enzymatic Assay for human Esterase Plasma (ES) (AID 2283157)
# Sequence of human Esterase Plasma (ES), BCHE (gene 590) (P06276 whole entry, looked up): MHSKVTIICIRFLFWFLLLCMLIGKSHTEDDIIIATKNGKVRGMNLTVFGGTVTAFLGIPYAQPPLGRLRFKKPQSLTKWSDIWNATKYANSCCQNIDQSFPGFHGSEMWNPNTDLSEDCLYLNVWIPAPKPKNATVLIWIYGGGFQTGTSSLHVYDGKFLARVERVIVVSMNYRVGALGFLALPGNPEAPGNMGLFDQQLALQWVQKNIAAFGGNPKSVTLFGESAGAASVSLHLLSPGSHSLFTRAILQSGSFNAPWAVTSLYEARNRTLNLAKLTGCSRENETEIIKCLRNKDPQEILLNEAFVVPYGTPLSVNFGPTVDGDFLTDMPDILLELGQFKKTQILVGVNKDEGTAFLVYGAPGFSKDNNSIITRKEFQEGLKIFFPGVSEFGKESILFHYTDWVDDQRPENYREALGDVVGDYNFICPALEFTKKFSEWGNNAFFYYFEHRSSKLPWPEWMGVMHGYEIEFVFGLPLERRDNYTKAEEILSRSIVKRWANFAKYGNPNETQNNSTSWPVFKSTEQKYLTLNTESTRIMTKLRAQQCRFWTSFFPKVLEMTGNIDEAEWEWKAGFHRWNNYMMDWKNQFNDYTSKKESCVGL
# Summary of the method: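 Chemicals were added to plasma-extracted human enzyme in a cell-free format, and activity was read colorimetrically after 0.25 hour. Activity loss was referenced to DMSO; concentration-response top dose was 50 uM.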
# [9] = molecular target: human CYP2D6, CYP2D6 (gene 1565) (UniProt P10635); test: NVS_ADME_hCYP2D6: NovaScreen (NVS) CYP450-related Enzyme Activity (ADME) Assay for human CYP2D6 (AID 2283107)
# Summary of the method: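 Insect-cell recombinant enzyme + fluorogenic substrate, cell-free; 1 h incubation; fluorescence intensity readout. Acetonitrile = neg. ctrl/baseline. Single-point 10 uM, duplicate; follow-up concentration series.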
# [10] = molecular target: human CYP2C9, CYP2C9 (gene 1559) (UniProt P11712); test: NVS_ADME_hCYP2C9: NovaScreen (NVS) CYP450-related Enzyme Activity (ADME) Assay for human CYP2C9 (AID 2283108)
# Summary of the method: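 Fluorescence readout of CYP2C9 activity (SF9-expressed human enzyme) at 0.75 h. The primary screen used 10 uM in duplicate, with concentration-response follow-up for actives; acetonitrile was the negative control.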
# [11] = molecular target: human AKT serine/threonine Kinase 2 (AKT2), AKT2 (gene 208) (UniProt P31751); test: NVS_ENZ_hAKT2: NovaScreen (NVS) Enzymatic Assay for human AKT serine/threonine Kinase 2 (AKT2) (AID 2283141)
# Sequence of human AKT serine/threonine Kinase 2 (AKT2), AKT2 (gene 208) (P31751 whole entry, looked up): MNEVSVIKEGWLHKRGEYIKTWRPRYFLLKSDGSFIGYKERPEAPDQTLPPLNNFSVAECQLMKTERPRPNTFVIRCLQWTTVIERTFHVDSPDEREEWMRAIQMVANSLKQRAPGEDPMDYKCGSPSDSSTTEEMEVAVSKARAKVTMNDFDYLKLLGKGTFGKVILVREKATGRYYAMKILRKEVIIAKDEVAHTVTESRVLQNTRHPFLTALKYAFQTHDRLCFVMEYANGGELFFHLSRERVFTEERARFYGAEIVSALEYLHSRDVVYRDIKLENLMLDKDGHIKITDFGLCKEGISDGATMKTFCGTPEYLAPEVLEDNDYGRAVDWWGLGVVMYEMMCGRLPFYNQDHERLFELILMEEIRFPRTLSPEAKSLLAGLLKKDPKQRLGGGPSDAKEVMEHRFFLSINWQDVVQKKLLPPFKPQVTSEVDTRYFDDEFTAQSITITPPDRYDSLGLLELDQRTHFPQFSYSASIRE
# Summary of the method: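 Cell-free fluorescence/electrophoretic mobility shift readout of recombinant human AKT2 activity, 1 h after chemical dosing. Duplicate primary screen at 25 uM, then singleton concentration-response up to 50 uM; loss of signal versus DMSO baseline.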
# [12] = molecular target: human Ephrin type-A Receptor 1 (EphA1), EPHA1 (gene 2041) (UniProt P21709); test: NVS_ENZ_hEphA1: NovaScreen (NVS) Enzymatic Assay for human Ephrin type-A Receptor 1 (EphA1) (AID 2283158);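 further: activity is signal loss versus DMSO meaning EphA1 kinase inhibition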
# Summary of the method: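 Chemicals first tested in duplicate at 25 uM against recombinant EphA1 with a fluorescent substrate; those passing threshold went to singleton dose-response topping at 50 uM. Activity read 1 h later as mobility-shift fluorescence, loss of signal relative to DMSO.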
# [13] = molecular target: human Caspase 8 (CASP8), CASP8 (gene 841) (UniProt Q14790); test: NVS_ENZ_hCASP8: NovaScreen (NVS) Enzymatic Assay for human Caspase 8 (CASP8) (AID 2283146)
# Summary of the method: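 E. coli-expressed enzyme was used in a cell-free fluorogenic substrate assay read 1 h after dosing. Loss of signal was scored relative to DMSO, and the primary screen was run in duplicate at 25 uM.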
# Caspase-3 (Homo sapiens) = Caspase-3 (Homo sapiens) (UniProt P42574); test: NVS_ENZ_hCASP3: NovaScreen (NVS) Enzymatic Assay for human Caspase 3 (CASP3) (AID 2283139)
# Sequence of Caspase-3 (Homo sapiens) (P42574 whole entry, looked up): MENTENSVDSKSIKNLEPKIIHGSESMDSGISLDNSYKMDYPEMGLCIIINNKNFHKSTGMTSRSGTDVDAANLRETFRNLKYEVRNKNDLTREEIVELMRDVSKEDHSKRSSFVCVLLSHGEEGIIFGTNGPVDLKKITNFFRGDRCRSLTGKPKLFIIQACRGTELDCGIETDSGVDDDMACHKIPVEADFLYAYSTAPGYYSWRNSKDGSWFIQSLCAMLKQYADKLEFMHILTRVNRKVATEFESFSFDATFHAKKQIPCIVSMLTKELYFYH
# Summary of the method: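 Recombinant human caspase-3 from E. coli with a fluorogenic substrate, read by fluorescence 1 h after dosing. Primary screen in duplicate at 25 uM. Actives (for example ≥30% inhibition) rerun as concentration-response up to 50 uM.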
# [14] = molecular target: human AKT serine/threonine Kinase 1 (AKT1), AKT1 (gene 207) (UniProt P31749); test: NVS_ENZ_hAKT1: NovaScreen (NVS) Enzymatic Assay for human AKT serine/threonine Kinase 1 (AKT1) (AID 2283138)
# Sequence of human AKT serine/threonine Kinase 1 (AKT1), AKT1 (gene 207) (P31749 whole entry, looked up): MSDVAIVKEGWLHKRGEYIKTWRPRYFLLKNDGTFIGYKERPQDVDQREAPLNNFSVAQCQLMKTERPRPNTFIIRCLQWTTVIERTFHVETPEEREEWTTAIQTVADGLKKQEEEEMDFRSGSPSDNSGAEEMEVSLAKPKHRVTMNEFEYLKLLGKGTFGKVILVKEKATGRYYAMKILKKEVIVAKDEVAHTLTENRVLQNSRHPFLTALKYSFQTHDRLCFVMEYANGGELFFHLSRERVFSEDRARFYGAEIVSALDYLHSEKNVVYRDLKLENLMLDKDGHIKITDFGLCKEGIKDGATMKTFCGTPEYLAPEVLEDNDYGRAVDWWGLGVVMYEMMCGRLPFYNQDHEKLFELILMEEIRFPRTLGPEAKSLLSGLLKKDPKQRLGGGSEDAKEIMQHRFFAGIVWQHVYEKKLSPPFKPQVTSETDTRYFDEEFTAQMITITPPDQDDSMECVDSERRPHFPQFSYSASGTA
# Summary of the method: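 Signal loss relative to DMSO, measured by fluorescence after electrophoretic separation of substrate and product, indicates inhibition of recombinant enzyme. Readings at 1 h; screening at 25 uM, follow-up curves up to 50 uM.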
# [15] = molecular target: Histone deacetylase 3 (Homo sapiens) (UniProt O15379); test: NVS_ENZ_hHDAC3: NovaScreen (NVS) Enzymatic Assay for human Histone Deacetylase 3 (HDAC3) (AID 2283163)
# Summary of the method: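 Recombinant human HDAC3 with fluorescent substrate, 1 h after dosing; product separated from substrate by electrophoretic mobility shift and read by fluorescence. Primary screen at 25 uM in duplicate; actives (e.g. ≥30% inhibition) retested in concentration-response up to 50 uM.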
# [16] = molecular target: human Dual Specificity Protein Phosphatase 3 (DUSP3), DUSP3 (gene 1845) (UniProt P51452); test: NVS_ENZ_hDUSP3: NovaScreen (NVS) Enzymatic Assay for human Dual Specificity Protein Phosphatase 3 (DUSP3) (AID 2283152);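 further: phosphatase activity of recombinant human DUSP3 on a fluorogenic substrate without cells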
# Sequence of human Dual Specificity Protein Phosphatase 3 (DUSP3), DUSP3 (gene 1845) (P51452 whole entry, looked up): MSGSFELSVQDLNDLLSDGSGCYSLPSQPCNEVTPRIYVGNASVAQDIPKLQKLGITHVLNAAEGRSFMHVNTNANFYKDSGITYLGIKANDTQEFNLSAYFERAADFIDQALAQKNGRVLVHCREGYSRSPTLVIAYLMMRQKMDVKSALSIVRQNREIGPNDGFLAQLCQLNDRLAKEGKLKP
# Summary of the method: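 Cell-free assay with recombinant human DUSP3 and fluorogenic substrate, read by fluorescence intensity. Primary screen ran duplicate at 25 uM; actives followed up in concentration series; loss of signal versus DMSO scored.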
# [17] = molecular target: human Casein Kinase 1-delta (CK1D), CSNK1D (gene 1453) (UniProt P48730); test: NVS_ENZ_hCK1D: NovaScreen (NVS) Enzymatic Assay for human Casein Kinase 1-delta (CK1D) (AID 2283148)
# Sequence of human Casein Kinase 1-delta (CK1D), CSNK1D (gene 1453) (P48730 whole entry, looked up): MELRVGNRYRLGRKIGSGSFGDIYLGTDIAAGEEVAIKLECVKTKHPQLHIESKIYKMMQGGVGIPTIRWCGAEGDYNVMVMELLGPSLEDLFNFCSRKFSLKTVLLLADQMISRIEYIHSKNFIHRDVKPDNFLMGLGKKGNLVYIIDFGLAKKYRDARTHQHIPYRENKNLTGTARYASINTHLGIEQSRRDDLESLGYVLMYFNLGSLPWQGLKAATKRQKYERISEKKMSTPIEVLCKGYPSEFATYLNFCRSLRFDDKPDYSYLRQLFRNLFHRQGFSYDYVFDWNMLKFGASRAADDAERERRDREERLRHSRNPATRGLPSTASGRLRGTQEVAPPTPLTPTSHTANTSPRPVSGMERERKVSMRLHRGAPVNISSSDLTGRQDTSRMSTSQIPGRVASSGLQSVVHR
# Summary of the method: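 Recombinant human CK1-delta, cell-free; fluorescent substrate with electrophoretic mobility-shift separation of product, read 1 h after dosing. Single 25 uM duplicate screen, then concentration-response up to 50 uM; loss of signal vs DMSO.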
structure (smiles),measurement,setting,value
CCc1c(C(=O)NN2CCCCC2)nn(-c2ccc(Cl)cc2Cl)c1-c1ccc(Br)cc1,outcome,[1],inactive
same,outcome,[2],inactive
same,outcome,[3],inactive
same,outcome,[4],inactive
same,outcome,[5],inactive
CNCc1cc(F)ccc1Oc1ccc(Cl)c(Cl)c1,AC50,[2],1.11 µM (active)
CCOC(=O)C(C)(C)Oc1ccc(Cl)cc1,outcome,[6],inactive
same,outcome,[7],inactive
same,outcome,[8],inactive
CCOC(=O)CCC(=O)OCC,outcome,[9],inactive
same,outcome,[10],inactive
same,AC50,[2],15.4 µM (active)
same,outcome,[11],inactive
C=CCOC(=O)c1ccccc1C(=O)OCC=C,AC50,[1],6.19 µM (active)
same,AC50,[2],2.99 µM (active)
COc1cc(C=O)ccc1O,outcome,[5],inactive
same,outcome,[12],inactive
CC1(C)NC(=O)NC1=O,outcome,[11],inactive
CC1(C)CC(N=C=O)CC(C)(CN=C=O)C1 (stereo unspecified),AC50,[11],6.21 µM (active)
same,outcome,[13],inactive
Cc1nc(-c2ccc3c(c2)CCN(CCC2CCC(NC(=O)/C=C/c4ccc(F)cc4)CC2)CC3)no1 (stereo unspecified),outcome,Caspase-3 (Homo sapiens),inactive
same,outcome,[3],inactive
same,AC50,[5],18.3 µM (active)
Cc1cccc(Nc2cc(Cl)nc(SCC(=O)O)n2)c1C,outcome,[5],inactive
CNC(=O)[C@H]1O[C@@H](n2cnc3c(NCc4cc(Cl)ccc4OCc4cc(C)no4)ncnc32)[C@H](O)[C@@H]1N,outcome,[14],inactive
same,outcome,[13],inactive
CC(C)c1ccc(C(=O)N=C(N)N)cc1S(C)(=O)=O,outcome,[15],inactive
NS(=O)(=O)c1cc2c(cc1Cl)NCNS2(=O)=O,outcome,[4],inactive
O=c1c(O)c(-c2ccc(O)c(O)c2)oc2cc(O)cc(O)c12,outcome,[11],inactive
same,outcome,[3],inactive
same,outcome,[5],inactive
same,outcome,[15],inactive
COCCOC[C@H](CC1(C(=O)NC2CCC(C(=O)O)CC2)CCCC1)C(=O)Oc1ccc2c(c1)CCC2 (stereo partly specified),outcome,[8],inactive
COc1cc(-c2nc(NC(=O)c3cc4cc(C)cc(C)c4n3CC(=O)O)sc2CCC2CCCCC2)c(OC)cc1Cl,AC50,[3],14.3 µM (active)
same,AC50,[16],1.23 µM (active)
same,AC50,[5],5.61 µM (active)
Nc1ccccc1N,outcome,[7],inactive
same,AC50,[16],16.4 µM (active)
same,AC50,[8],17.6 µM (active)
CCCCCCCCCCCCCCCCCC(=O)O,AC50,[16],19.6 µM (active)
same,AC50,[5],7.85 µM (active)
COc1cc(S(=O)(=O)O)c(C)cc1N=Nc1c(O)ccc2cc(S(=O)(=O)O)ccc12,AC50,Caspase-3 (Homo sapiens),15.3 µM (active)
same,AC50,[3],25 µM (active)
CCCCc1ccc2c(n1)[C@@H](c1ccc(OC)cc1C[C@H](C)C(=O)O)[C@H](C(=O)O)[C@H]2c1ccc2c(c1)OCO2,AC50,[7],9.68 µM (active)
same,outcome,[3],inactive
CC(=O)Oc1ccccc1C(=O)O,outcome,[4],inactive
NC(=O)Cn1c(=O)cc(CCN2CCN(c3nccc4sccc34)CC2)c2ccc(F)cc21,AC50,[8],13 µM (active)
NCC1(Cc2noc(=O)[nH]2)CCCCC1,outcome,[8],inactive
Cc1ccc(C(C)C)c(O)c1,outcome,[3],inactive
same,outcome,[8],inactive
CC(C)(C)c1cc(O)c(C(C)(C)C)cc1O,outcome,[14],inactive
same,outcome,[8],inactive
Cc1ccccc1Cl,outcome,[17],inactive
Cc1oc(-c2ccccc2)nc1CCOc1cccc2c1ccn2CCC(=O)O,AC50,[7],9.92 µM (active)
same,AC50,[5],11.9 µM (active)
same,outcome,[12],inactive
CCCCCC(=O)O,outcome,[14],inactive
same,outcome,[11],inactive
CC(=O)C(C)=CC1C(C)=CCCC1(C)C (stereo unspecified),outcome,[14],inactive
same,outcome,[17],inactive
Cc1cc(=O)[nH]c(=S)[nH]1,outcome,[8],inactive
O=C(OCCCCCOC(=O)c1ccccc1)c1ccccc1,outcome,[14],inactive
same,outcome,[11],inactive
same,outcome,[17],inactive
same,outcome,[4],inactive
CCCCOC(=O)CCCCCCCCC(=O)OCCCC,AC50,[7],2.12 µM (active)
